This is an account of results in PubChem BioAssay (NCATS).

Activity calls are given as the source filed them. The call rests on the fitted dose curve; in most records, active means well fitted curve in the direction sought with a large enough effect; inconclusive means small, poorly fitted or top-dose-only effect, or another doubt; inactive means no such curve, though single readings can be large or run the other way.

Sequence of Thyrotropin receptor (Homo sapiens) (P16473 whole entry, looked up): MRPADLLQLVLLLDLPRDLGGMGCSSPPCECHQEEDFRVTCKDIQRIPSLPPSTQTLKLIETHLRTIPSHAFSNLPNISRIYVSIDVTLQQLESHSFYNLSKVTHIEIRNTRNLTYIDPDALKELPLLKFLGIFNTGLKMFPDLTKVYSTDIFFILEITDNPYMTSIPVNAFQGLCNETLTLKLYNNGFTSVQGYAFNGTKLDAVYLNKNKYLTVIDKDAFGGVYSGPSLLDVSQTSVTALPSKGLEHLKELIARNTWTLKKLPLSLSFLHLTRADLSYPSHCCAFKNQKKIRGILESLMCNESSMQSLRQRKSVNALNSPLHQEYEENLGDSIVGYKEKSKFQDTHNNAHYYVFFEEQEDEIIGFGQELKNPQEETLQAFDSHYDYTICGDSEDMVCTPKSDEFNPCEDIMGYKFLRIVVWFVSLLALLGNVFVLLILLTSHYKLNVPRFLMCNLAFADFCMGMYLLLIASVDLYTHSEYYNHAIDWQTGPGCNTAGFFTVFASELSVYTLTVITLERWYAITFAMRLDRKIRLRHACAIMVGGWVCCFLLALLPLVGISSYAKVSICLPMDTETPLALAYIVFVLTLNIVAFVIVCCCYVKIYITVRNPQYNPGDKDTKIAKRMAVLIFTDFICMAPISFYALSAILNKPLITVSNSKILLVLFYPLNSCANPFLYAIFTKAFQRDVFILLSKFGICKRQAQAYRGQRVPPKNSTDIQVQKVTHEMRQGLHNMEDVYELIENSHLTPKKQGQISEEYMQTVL

In the assay the target is Thyrotropin receptor (Homo sapiens) (UniProt P16473). Briefly: qHTS Assay for Antagonists of the Thyroid Stimulating Hormone Receptor (AID 488980). Further: 0% is about no effect. Particulars: TSHR-expressing cells, cAMP antagonist read-out; series mostly up to 57.5 µM; activity, negative = inhibition: at the top concentration. The source says:
TSH is an alpha/beta heterodimeric glycoprotein hormone secreted from the anterior pituitary gland which belongs to the glycoprotein hormone family. The actions of TSH are mediated by a seven-transmembrane receptor, which upon TSH binding couples preferentially to the G-alpha (s) protein (Gs), resulting in activation of adenylate cyclase and increase in cyclic adenosine 3', 5' monophosphate (cAMP). The TSH receptor (THSR) is mainly expressed in thyroid follicular cells and regulates their growth and function. This cell based assay was conducted on a TSHR transfected HEK 293 cell line, measuring cAMP stimulation using antibody-based Homogeneous Time Resolved Fluorescence (HTRF).
Our goal is to identify small molecules that will inhibit (antagonize) the thyroid-stimulating hormone receptor (TSHR), a member of the 7 transmembrane-spanning receptor (7TMR) family of cell surface receptors. TSHR-mediated hyperthyroidism is important in thyroid pathology. The development of small molecule antagonists of TSHR may lead to therapeutic approaches for TSHR-mediated hyperthyroidism caused by constitutively activating mutations or stimulating auto-antibodies associated with Graves' disease. Graves' disease is the leading cause of hyperthyroidism and is caused by autoantibodies that stimulate TSHR (TsAbs) causing thyroid growth and unregulated overproduction of thyroid hormones and existing treatments have liabilities (agranulocytosis). In addition, TSHRs are known to be expressed in multiple extrathyroidal tissues including bone, brain, kidney, testis, fat and cells of the immune system but the role of the TSHR in these tissues is not clear. Therefore, TSHR antagonists/inverse agonists could be used as probes of extrathyroidal TSHR function. Finally, TSHR inverse agonists, which are a subclass of antagonists that inhibit agonist-independent (or basal or constitutive) TSHR signaling, could be used to inhibit TSH-independent signaling in patients with recurrent or metastatic thyroid cancer who are receiving thyroid hormone to suppress TSH.
An anti cAMP antibody contains a fluorescent cryptate tag (excitation 337 nm; emission 620 nm) and the acceptor is cAMP-d2 (excitation 620 nm; emission 665 nm). When antibody and cAMP-d2 interact and are excited by a 337 nm light, a FRET occurs resulting in emission at 665 nm. The assay is competition between cAMP-d2 and cAMP (from the cell lysate). The homogeneous protocol allows for one step dispense after stimulation that is automation friendly.
Step, Parameter, Value, Description
1, Cells, 3 uL, 2000 TSHR freshly harvested cells/well 1536 TC treated White solid bottom plate (Cells resuspended in 10 mM HEPES buffered HBSS and 70 uM RO 20-1724)
2, Compound, 23 nL, Libraries and controls
3, Compound, 1 uL, EC80 TSH (4 nM final)
5, Reagent, 2 uL, cAMP antibody diluted 1:20 in lysis buffer
6, Time, 30 minutes, Room temperature
7, Detector, HTRF settings, Viewlux
On to `C[C@]12Cc3cn4c(nc3C=C1CCC1C2CC[C@@]2(C)[C@H]1CC[C@@]2(O)C#N)nc1ccccc14` (stereo not given in full), for which the “activity, negative = inhibition” value is -1.24% (inactive). In the case of `C[N+]1(C)C2CCC1CC(OC(=O)c1c[nH]c3ccccc13)C2` (stereo not given), the “activity, negative = inhibition” value was 0.11% (inactive). As for `O=C(O)c1cc[c]([Hg][Cl])cc1`, the “activity, negative = inhibition” value is -0.258% (inactive).

Take `COc1cc(CC(C)N)c(OC)cc1I` (stereo not given): the “activity, negative = inhibition” value is -2.07% (inactive).

Consider `C=CCN1CC[C@]23c4c5ccc(O)c4O[C@@H]2/C(=N/N=C2\CC[C@@]4(O)C6Cc7ccc(O)c8c7[C@@]4(CCN6CC=C)[C@@H]2O8)CC[C@@]3(O)C1C5`, for which the “activity, negative = inhibition” value was 0.11% (inactive). Under `O=C1C=CC(=O)C=C1` stands -2.81% (inactive); under `Clc1ccc(N2CC3CCC(C2)N3)nn1`, -0.91% (inactive); under `Oc1ccc2c3c1O[C@H]1c4oc5ccccc5c4C[C@@]4(O)C(C2)N(CC2CC2)CCC314` (stereo not given in full), -0.252% (inactive).

Turning to `NC(N)=Nc1ccc2[nH]c3c(c2c1)C[C@@]1(O)[C@H]2Cc4ccc(O)c5c4[C@@]1(CCN2CC1CC1)[C@H]3O5`, the “activity, negative = inhibition” value is -1.93% (inactive). On to `CC(N)c1cccc(Cl)c1Cl` (stereo not given), for which the “activity, negative = inhibition” value is -1.26% (inactive).

`CCCN(CCC)CCc1c[nH]c2ccc(C(N)=O)cc12`: the “activity, negative = inhibition” value is -2.41% (inactive). On to `O=C1CC[C@@]2(O)C3Cc4ccc(O)c5c4C2(CCN3CC2CC2)[C@H]1O5` (stereo not given in full), for which the “activity, negative = inhibition” value was -1.13% (inactive).

`CC(=O)c1c(O)c(C)c(O)c(Cc2c(O)c3c(c(C(=O)/C=C/c4ccccc4)c2O)OC(C)(C)C=C3)c1O`: the “activity, negative = inhibition” value was 0.767% (inactive).

`NC(Cc1cc(O)c(O)cc1O)C(=O)O` (stereo not given): the “activity, negative = inhibition” value was 0.147% (inactive).

`CCN(CCCl)Cc1ccccc1Br`: the “activity, negative = inhibition” value was -0.789% (inactive). As for `C[N+](C)(C)CC#CCOC(=O)Nc1cccc(Cl)c1`, the figure is -2.2% (inactive); as for `C=CCN1CCC23c4c5ccc(O)c4O[C@H]2C(=O)CC[C@@]3(O)C1C5` (stereo not given in full), -1.64% (inactive); as for `CN(N=O)c1ccc(O)c(O)c1`, -0.305% (inactive). For the compound `Cc1c2ccncc2c(C)c2c1[nH]c1ccccc12`, the “activity, negative = inhibition” value was -0.393% (inactive). For `Cc1sc2ccccc2c1CC1=NCCN1`, the “activity, negative = inhibition” value was -1.31% (inactive). For `COc1ccc2[nH]c3c(c2c1)CCNC3`, the “activity, negative = inhibition” value is -0.795% (inactive).

For `CCCn1c(=O)c2[nH]c(C3CCCC3)nc2n(CCCOC(=O)c2ccc(S(=O)(=O)F)cc2)c1=O`, the “activity, negative = inhibition” value was -0.449% (inactive). For `CCCN(CCC)[C@@H]1CCc2cccc(O)c2C1`, the “activity, negative = inhibition” value was -0.693% (inactive). On to `CNC(=O)OCC[N+](C)(C)C`, for which the “activity, negative = inhibition” value was 0.225% (inactive).

`C=CCN1CC[C@]23c4c5ccc(O)c4O[C@H]2/C(=N/NC(=O)c2ccccc2)CC[C@@]3(O)[C@H]1C5`: the “activity, negative = inhibition” value is -1.42% (inactive). Turning to `CN1CCC(c2c[nH]c3ccc(O)cc23)CC1`, the “activity, negative = inhibition” value is -1.23% (inactive). For the compound `COc1ccc(OC)c(C(O)C(C)N)c1` (stereo not given), the “activity, negative = inhibition” value is -1.84% (inactive). Under `CCCN(CCC)C1CCc2cccc(O)c2C1` (stereo not given) stands -0.313% (inactive). `CN(N=O)c1cc(O)ccc1O`: the “activity, negative = inhibition” value was 0.11% (inactive). In the case of `Cc1[nH]c2ccc(O)cc2c1CCN`, the “activity, negative = inhibition” value was -1.97% (inactive). On to `C[Se]C[C@H](N)C(=O)O`, for which the “activity, negative = inhibition” value was -1.52% (inactive).

Take `CCS(=O)(=O)Nc1cccc(C(=C2CCCCC2)c2cnc[nH]2)c1`: the “activity, negative = inhibition” value was -1.2% (inactive). Regarding `C/C(O)=C(\C#N)C(=O)Nc1cc(Br)ccc1Br`, the “activity, negative = inhibition” value is -0.699% (inactive).

In the case of `O=S1(=O)N(CCN2CC=C(c3c[nH]c4cc(F)ccc34)CC2)c2cccc3c2N1CCC3`, the “activity, negative = inhibition” value was -0.266% (inactive). As for `N[C@@]1(C(=O)O)CC[C@@H](C(=O)O)C1`, the figure is -0.564% (inactive); as for `CCn1cnc2c(Nc3cccc(Cl)c3)nc(N[C@@H]3CCCC[C@@H]3N)nc21`, -0.165% (inactive); as for `Nc1ccc(CCN2CCN(c3cccc(C(F)(F)F)c3)CC2)cc1`, -0.188% (inactive). Turning to `NCC(CP(=O)(O)O)c1ccc(Cl)cc1` (stereo not given), the “activity, negative = inhibition” value is -1.9% (inactive). With `NC(N)=NOCC[C@H](N)C(=O)O`, the “activity, negative = inhibition” value was -0.754% (inactive).

As to `N#CC(C#N)=Cc1cc(O)c(O)c(O)c1`, the “activity, negative = inhibition” value was -2.14% (inactive).
